PubChem BioAssay AID743049 (Broad Institute, 2013)
Potency and affinity values are given separately. Results filed as inconclusive are left out. Where a call stands in place of a potency, no number is given. Activity calls are given as the source filed them. How the calls were made is not given here.

Experiment: PAX8-dependent cell viability loss – plate reader, dry powder, dose response (AID 743049)

| SMILES | outcome |
| --- | --- |
| COc1ccccc1C#Cc1ccc([C@@H]2[C@@H](C#N)N(C(=O)C3CCCCC3)[C@H]2CO)cc1 | inactive |
| Cc1ccccc1CNC(=O)C1CCCN(c2nnc(C)c3c(C)n(-c4ccccc4)nc23)C1 (configuration not stated) | inactive |
